Experimental data taken from paper PMC4336329 (PLoS ONE, 2015).
The whole screen tested about 310,000 compounds, of which about 14,000 (4.5%) showed an effect of 50% or more. The effect is printed as a negative number. The entries come from a sample that favours strong results as a whole.

The compounds below were run against human ether-à-go-go-related gene (hERG) potassium channel (human, UniProt Q12809) (assay: primary screen, population patch clamp on CHO cells stably expressing hERG; higher = less effect of the substance).
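Further: peak tail current of the secondary pulse compared with the same well before compound.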

Sequence of human ether-à-go-go-related gene (hERG) potassium channel (Q12809 whole entry, looked up): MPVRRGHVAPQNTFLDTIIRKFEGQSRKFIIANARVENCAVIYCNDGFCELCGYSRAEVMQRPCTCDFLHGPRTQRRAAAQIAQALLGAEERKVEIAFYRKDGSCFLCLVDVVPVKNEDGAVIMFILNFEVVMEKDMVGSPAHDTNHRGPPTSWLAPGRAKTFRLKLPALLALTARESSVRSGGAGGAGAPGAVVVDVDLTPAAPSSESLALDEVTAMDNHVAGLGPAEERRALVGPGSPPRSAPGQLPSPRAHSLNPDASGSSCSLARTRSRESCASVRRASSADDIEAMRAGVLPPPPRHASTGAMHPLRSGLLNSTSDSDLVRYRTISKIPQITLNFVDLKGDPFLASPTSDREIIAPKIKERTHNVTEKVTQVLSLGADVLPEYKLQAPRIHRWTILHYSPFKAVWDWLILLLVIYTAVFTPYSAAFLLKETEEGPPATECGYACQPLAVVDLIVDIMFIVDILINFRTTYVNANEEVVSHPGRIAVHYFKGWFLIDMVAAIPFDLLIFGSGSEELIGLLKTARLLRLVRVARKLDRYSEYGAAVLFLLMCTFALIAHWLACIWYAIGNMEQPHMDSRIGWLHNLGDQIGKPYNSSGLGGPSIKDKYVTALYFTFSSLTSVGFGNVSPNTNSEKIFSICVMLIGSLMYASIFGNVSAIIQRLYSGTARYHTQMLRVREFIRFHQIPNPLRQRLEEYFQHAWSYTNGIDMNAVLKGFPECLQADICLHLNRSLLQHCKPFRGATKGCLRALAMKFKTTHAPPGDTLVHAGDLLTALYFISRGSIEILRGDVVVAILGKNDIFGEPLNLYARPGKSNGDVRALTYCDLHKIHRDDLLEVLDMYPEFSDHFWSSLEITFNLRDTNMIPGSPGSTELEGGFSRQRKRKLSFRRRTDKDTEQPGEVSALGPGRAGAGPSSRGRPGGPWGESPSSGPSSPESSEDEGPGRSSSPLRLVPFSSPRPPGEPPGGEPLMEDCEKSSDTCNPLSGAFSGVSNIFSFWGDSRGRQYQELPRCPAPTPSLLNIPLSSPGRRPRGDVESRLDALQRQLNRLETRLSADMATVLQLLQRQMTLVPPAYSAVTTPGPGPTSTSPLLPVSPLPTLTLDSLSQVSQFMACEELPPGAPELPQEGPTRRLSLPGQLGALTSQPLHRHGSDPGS

SMILES	hERG current change (%, negative = inhibition) at 10uM [%]
CCCCCCCCC[n+]1cccc2c3ccccc3ccc21.[Br-]	-84.8
COc1ccc(Br)cc1/C(C)=N/NC1=NCCN1.Cl	-26.7
CCN(c1ccccc1)S(=O)(=O)c1ccc(N2CCN(c3ccccc3O)CC2)nc1	-0.538
CN(Cc1cnccn1)Cc1nc(Cc2ccccc2F)no1	-0.154
Cc1cccc(NC(=S)NNC(=O)c2csc(C(C)C)c2)c1	2.52
CCCCc1ccc(NC(=O)CSc2nnc(C)c(=O)n2N)cc1	-23.9
CC(C)(C)N1C(=O)Cc2c1nc(N)c1c(N)nc(N3CCCCC3CO)c(C#N)c21 (centres unmarked)	-24.3
O=C(CN1CCN(C(=O)c2ccccc2)CC1)Nc1ccccc1	-20.1
O=C(c1cc(-c2ccccc2Cl)on1)N1CCN(C(=O)c2ccco2)CC1	-44.2
Cc1ccc(OCCCCNC(C)c2ccccc2)c(C)c1 (centres unmarked)	2.1
O=C(CCCc1ccccc1)NCc1ccc(Cl)cc1	-15.3
O=C1NCC(COc2ccc(Cl)cc2)O1 (centres unmarked)	48.4
CCOC(=O)C1CCN(C2=NC(=O)/C(=C/c3ccc(Cl)cc3)S2)CC1	-64.8
CN1CCN(S(=O)(=O)c2cccc(C(=O)Nc3cc(C(F)(F)F)ccc3N3CCCC3)c2)CC1	-1.41
COc1cc(CN2CCN(C(C)C)C(CCO)C2)ccc1OCc1ccccc1 (centres unmarked)	-55.2
Cc1ccc(SCc2[nH]nc3c2C(c2cccnc2)C(C#N)=C(N)O3)cc1 (centres unmarked)	-2.64
COc1ccc(NC(=O)COC(=O)CCNS(=O)(=O)c2ccccc2)cc1OC	23.2
CCCCc1cc(=O)oc2c(C)c(OCC(=O)N3CCCC3)ccc12	-64.8
O=C(NCc1ccc2c(c1)OCO2)c1ccc(Br)s1	6.32
COc1ccc(-c2nc(Cn3c(SCc4cccc(F)c4)nc4ccncc43)c(C)o2)cc1OC	-62.4
O=C(Nc1ccc(F)cc1)c1oc2ccccc2c1NC(=O)C1CCCC1	-4.15
CCCc1[nH]nc2c1C1(C(=O)N(CC)c3ccccc31)C(C#N)=C(N)O2 (centres unmarked)	-6.38

SMILES	hERG current change (%, negative = inhibition) at 10uM [%]
COCCn1c(SCC(=O)N2CCC(C)CC2)nc2c([nH]c3ccccc32)c1=O	-19.8
O=C(CN1CCC(c2nc3ccccc3s2)CC1)N1CCCCC1	-33.5
CCN(CC)C(=O)C1CCCN(C/C=C/c2ccccc2)C1 (centres unmarked)	-40.8
Cc1ccccc1OCCCN1CCOCC1	9.44
COc1ccc(-c2noc(-c3ccoc3C)n2)cc1	39.5
Cc1ccc(S(=O)(=O)Oc2ccc(/C=N/N=C3/NC(=O)C(CC(=O)O)S3)cc2)cc1[N+](=O)[O-] (centres unmarked)	24
Cc1ccc(N(C(=O)Cc2cccs2)C(C(=O)NCC2CCCO2)c2ccncc2)cc1 (centres unmarked)	11.5
Cc1cc(-c2nn(-c3ccccc3F)cc2CN(C)CC(O)CO)c(C)s1 (centres unmarked)	-22.3
CC(=O)NCC(=O)OCc1ccc([N+](=O)[O-])cc1	3.26
CCOCCn1c(CN2CCN(c3cccc(Cl)c3)CC2)nc2c1c(=O)n(C)c(=O)n2C	-55
Cc1csc(NC(=O)CSc2nnc(-c3ccoc3C)n2CCc2ccccc2)n1	-59.7
CCn1ccnc1CN1CCC(n2nccc2NC(=O)CCc2ccccc2)CC1	-3.91
COc1ccc(C(=O)N2CCC(C(=O)N3CCN(c4ccc(OC)cc4)CC3)CC2)cc1	-43.5
CCCCON1C(=O)c2cccc3cccc(c23)C1=O	-4.38
O=C(NCC1CCCO1)c1ccc(Cl)c(S(=O)(=O)Nc2ccccc2)c1 (centres unmarked)	2.86
Cc1ccc(NC(=S)N(CCCN2CCCC2)Cc2cccn2Cc2ccc(Cl)cc2)cc1C	4.72
COc1ccc(CN2CC(=O)N3[C@H]4c5ccccc5OC[C@@H]4[C@H](c4ccccc4)[C@]3(C)C2=O)cc1	15.3
CC12CN(C(=O)c3ccccc3Br)CC(C)(CN(C(=O)c3ccccc3Br)C1)C2=O	-4.96
CN(C)CCCN(C(=O)c1ccc(S(=O)(=O)N2CCCCCC2)cc1)c1nc2cc3c(cc2s1)OCCO3.Cl	-59.7
CCCCNS(=O)(=O)c1ccc(NC(=O)C2CCCO2)cc1 (centres unmarked)	-8.88
Fc1ccc(NC(=S)N2CCCC2)cc1Cl	8.95
O=C(C[N+]1(CC#Cc2ccccc2)CCOCC1)c1ccccc1.[Br-]	35.8
